# Reference: PubChem BioAssay (NCATS)
# Records with an inconclusive call do not appear. Calls of active or inactive are those of the source. Calls follow the shape of the dose curve; as a rule, active = well fitted cell-killing curve with a large enough effect; inconclusive = small, poorly fitted or top-dose-only effect, or effect the other way; inactive = no such curve, though single readings can be large or run the other way.
# What was measured:
# [1] = Quantitative High-Throughput drug screen in 47 multiple myeloma cell lines against the NCATS MIPE library collection: FR4_PLB cell viability assay (AID 1918924; also: nearly all actives have a fitted effect of over 35% in size)
# Procedure, shortened: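 Viability readout: CellTiter-Glo luminescence following 5 min room-temperature incubation with reagent. Prior exposure: 48 h, 37C, humidified 5% CO2, 500 cells per well.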
# [2] = Quantitative High-Throughput drug screen in 47 multiple myeloma cell lines against the NCATS MIPE library collection: Delta47_JCRB cell viability assay (AID 1918925; also: nearly all actives have a fitted effect of over 45% in size)
# Procedure, shortened: (§1)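 CellTiter-Glo luminescence (ATP) after 48 h compound exposure, 37C/5% CO2; 500 cells/well; MIPE 4.0 approved/investigational drugs pinned in; DMSO = 100%, media only = 0% viability.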
# [3] = Quantitative High-Throughput drug screen in 47 multiple myeloma cell lines against the NCATS MIPE library collection: EJM_DSMZ cell viability assay (AID 1918926; also: nearly all actives have a fitted effect of over 30% in size)
# Procedure, shortened: as §1
# [4] = Quantitative High-Throughput drug screen in 47 multiple myeloma cell lines against the NCATS MIPE library collection: AMO1_DSMZ cell viability assay (AID 1918927; also: nearly all actives have a fitted effect of over 30% in size)
# Procedure, shortened: as §1
# [5] = Quantitative High-Throughput drug screen in 47 multiple myeloma cell lines against the NCATS MIPE library collection: ARP1_JJKsccF8 cell viability assay (AID 1918928; also: nearly all actives have a fitted effect of over 40% in size)
# Procedure, shortened: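 Myeloma cells, 500 per well, were exposed to MIPE 4.0 drugs by pin transfer for 48 h at 37 °C, 5% CO2. Viability was read as ATP luminescence with CellTiter-Glo, normalised to DMSO-only (100%) and medium-only (0%) wells.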
# Potency is read from the fitted curve at half-maximal effect.
Compound,Potency [1],Potency [2],Potency [3],Potency [4],Potency [5],viability (% of DMSO control) [1],viability (% of DMSO) [2],"viability, % of control [3]",viability [5]
CCNC(=O)c1cc2c(-c3cc(OCCN4CCCC4)c(Cl)cc3Cl)nc(N)nc2s1,1480 nM (active),1050 nM (active),2090 nM (active),935 nM (active),1660 nM (active),–,–,–,–
C#C[C@]1(O)CC[C@@H]2[C@@H]3CCc4cc(O)ccc4[C@H]3CC[C@@]21C,16600 nM (active),7430 nM (active),6620 nM (active),16600 nM (active),23500 nM (active),–,–,–,–
CS[C@H]1SC[C@@H]2C(=O)N(C)[C@H](C(C)C)C(=O)OC[C@H](NC(=O)c3cnc4ccccc4n3)C(=O)N[C@H](C)C(=O)N(C)[C@@H]1C(=O)N(C)[C@H](C(C)C)C(=O)OC[C@H](NC(=O)c1cnc3ccccc3n1)C(=O)N[C@H](C)C(=O)N2C,4.2 nM (active),1 nM (active),5.9 nM (active),–,3.3 nM (active),–,–,–,–
O=C(O)C(=O)Nc1cccc(C2=NN=N[N]2)c1,inactive,inactive,inactive,inactive,inactive,–,–,–,–
CCOC(=O)N1CCN([N+]([O-])=NOc2ccc([N+](=O)[O-])cc2[N+](=O)[O-])CC1,5900 nM (active),1480 nM (active),2640 nM (active),10500 nM (active),2960 nM (active),–,–,–,–
C=CC(=O)Nc1cccc(Nc2nc(NC3CCC(N(C)C)CC3)nc3c2ncn3C(C)C)c1 (configuration not stated),235 nM (active),235 nM (active),8.3 nM (active),–,743 nM (active),–,–,–,–
CC(=O)OCC(=O)[C@@]12N=C(C)O[C@H]1C[C@H]1[C@@H]3CCC4=CC(=O)C=C[C@]4(C)[C@@H]3[C@@H](O)C[C@@]12C,inactive,inactive,inactive,–,inactive,–,–,–,–
CCOC(=O)[C@H](CCc1ccccc1)N[C@@H](C)C(=O)N1[C@@H](C(=O)O)C[C@H]2CCC[C@@H]21,18700 nM (active),8330 nM (active),20900 nM (active),7430 nM (active),20900 nM (active),–,–,–,–
COc1cc([C@@H]2c3cc4c(cc3[C@@H](O[C@@H]3O[C@@H]5CO[C@@H](c6cccs6)O[C@@H]5[C@H](O)[C@@H]3O)[C@H]3COC(=O)[C@H]23)OCO4)cc(OC)c1O,16600 nM (active),935 nM (active),2350 nM (active),590 nM (active),209 nM (active),–,–,–,–
COc1ccc(C(C)=O)c(O)c1,inactive,inactive,inactive,inactive,inactive,–,–,–,–
CC1(C)CC(O)CC(C)(C)N1[O],inactive,inactive,inactive,inactive,inactive,–,–,–,–
CCN(CC)CCNC(=O)c1c(C)[nH]c(C=C2C(=O)Nc3ccc(F)cc32)c1C,10800 nM (active),1520 nM (active),12100 nM (active),3400 nM (active),4810 nM (active),–,–,–,–
C=CCNc1c(O)cc2c(O)c1C[C@@H](C)C[C@H](OC)[C@@H](O)[C@@H](C)C=C(C)[C@H](OC(N)=O)[C@@H](OC)C=CC=C(C)C(=O)N2,372 nM (active),469 nM (active),1050 nM (active),148 nM (active),148 nM (active),–,–,–,–
CCOc1cc2ncc(C#N)c(Nc3ccc(OCc4ccccn4)c(Cl)c3)c2cc1NC(=O)C=CCN(C)C,2350 nM (active),590 nM (active),372 nM (active),93.5 nM (active),14800 nM (active),–,–,–,–
CC(=O)OCC(=O)[C@@]1(O)CC[C@H]2[C@@H]3CCC4=CC(=O)CC[C@]4(C)[C@@H]3C(=O)C[C@@]21C,inactive,inactive,inactive,inactive,inactive,–,–,–,–
CN[C@H]1[C@@H](O)[C@@H]2O[C@@H]3O[C@H](C)CC(=O)[C@]3(O)O[C@@H]2[C@@H](NC)[C@H]1O,1660 nM (active),1180 nM (active),166 nM (active),418 nM (active),1320 nM (active),–,–,–,–
C=C1C(=O)O[C@H]2[C@@H]1CCC(C)=CCC[C@@]1(C)O[C@@H]21,4690 nM (active),2350 nM (active),5260 nM (active),3320 nM (active),4690 nM (active),–,–,–,–
CC[C@H](CC[C@@H](C)[C@H]1CC[C@H]2[C@@H]3CC=C4C[C@@H](O)CC[C@]4(C)[C@@H]3CC[C@]12C)C(C)C,inactive,inactive,inactive,inactive,inactive,–,–,–,–
CCC(C=C[C@@H]1OC(=O)C=C[C@H]1C)=C[C@H](C)CC=CC(C)=C[C@@H](C)C(=O)[C@@H](C)[C@H](O)[C@@H](C)CC(C)=CC(=O)O,31.1 nM (active),22 nM (active),27.7 nM (active),34.9 nM (active),27.7 nM (active),–,–,–,–
Nc1nc(N)c2nc(-c3cccc(O)c3)c(-c3cccc(O)c3)nc2n1,10500 nM (active),5900 nM (active),18700 nM (active),7430 nM (active),20900 nM (active),–,–,–,–
OCCN1C[C@H](O)[C@@H](O)[C@H](O)[C@@H]1CO,inactive,inactive,inactive,inactive,inactive,–,–,–,–

Compound,Potency [1],Potency [2],Potency [3],Potency [4],Potency [5],viability (% of DMSO control) [1],viability (% of DMSO) [2],"viability, % of control [3]",viability [5]
CC[C@]12C=CCN3CC[C@@]4(c5cc([C@@]6(C(=O)OC)C[C@H]7C[C@@H](C(C)(F)F)CN(Cc8c6[nH]c6ccccc86)C7)c(OC)cc5N(C)[C@H]4[C@@](O)(C(=O)OC)[C@H]1OC(C)=O)[C@@H]32,1.7 nM (active),9.3 nM (active),118 nM (active),5.9 nM (active),4.7 nM (active),–,–,–,–
CNC(=O)c1cccc(-c2ccc3c(N4CCOC[C@H]4C)nc(N4CCOC[C@H]4C)nc3n2)c1,66.2 nM (active),29.6 nM (active),1660 nM (active),83.3 nM (active),18.7 nM (active),–,–,–,–
COc1cc(N2CCC(C(N)=O)CC2)ccc1Nc1nc(N)c(Cl)c(Nc2ccccc2S(=O)(=O)C(C)C)n1,14800 nM (active),83.3 nM (active),105 nM (active),5260 nM (active),1320 nM (active),–,–,–,–
COc1cccc2c1C(=O)c1c(O)c3c(c(O)c1C2=O)C[C@@](O)(C(C)=O)C[C@H]3O[C@H]1C[C@H](N)[C@H](O)[C@H](C)O1,132 nM (active),41.8 nM (active),105 nM (active),118 nM (active),59 nM (active),–,–,–,–
C[C@@H]1[C@H](C)CC[C@]2(C(=O)O)CC[C@]3(C)C(=CC[C@@H]4[C@@]5(C)C[C@@H](O)[C@H](O)[C@@](C)(CO)[C@H]5CC[C@]43C)[C@@H]12,inactive,inactive,inactive,inactive,inactive,–,–,–,–
C[C@H](CCC(=O)O)[C@H]1CC[C@H]2[C@@H]3[C@H](O)C[C@@H]4C[C@H](O)CC[C@]4(C)[C@@H]3CC[C@]12C,inactive,inactive,inactive,inactive,inactive,–,–,–,–
C[C@H](NCc1ccc2c(c1)nc(NC(=O)c1ccc(-c3cn[nH]c3)s1)n2CCc1ccccc1)C(C)(C)C,1050 nM (active),662 nM (active),1050 nM (active),662 nM (active),1320 nM (active),–,–,–,–
O=C1NC(=O)C(=Cc2ccc3nccc(-c4ccncc4)c3c2)S1,332 nM (active),33.2 nM (active),662 nM (active),372 nM (active),83.3 nM (active),–,–,–,–
CC(=O)O[C@@]12CO[C@H]1C[C@H](O)[C@@]1(C)C(=O)[C@H](O)C3=C(C)[C@@H](OC(=O)C(O)[C@@H](NC(=O)OC(C)(C)C)c4ccccc4)C[C@@](O)([C@@H](OC(=O)c4ccccc4)[C@@H]21)C3(C)C (some centres not stated),inactive,inactive,inactive,inactive,inactive,–,–,–,–
CC(=O)O[C@H]1C[C@@H]2CC[C@H]3[C@H]4C[C@H]([N+]5(C)CCCCC5)[C@@H](OC(C)=O)[C@@]4(C)CC[C@@H]3[C@@]2(C)C[C@H]1N1CCCCC1,inactive,inactive,inactive,inactive,inactive,–,–,–,–
Nc1ncn([C@@H]2O[C@H](CO)[C@@H](O)[C@@H]2O)c(=O)n1,4690 nM (active),3320 nM (active),13200 nM (active),1480 nM (active),5260 nM (active),–,–,–,–
CCCNC(=O)[C@H]1O[C@H]1C(=O)N[C@H](C(=O)N1CCC[C@@H]1C(=O)OC)C(C)CC (some centres not stated),8330 nM (active),13200 nM (active),5900 nM (active),4690 nM (active),8330 nM (active),–,–,–,–
C[C@H](NC(=O)C(C#N)=Cc1cccc(Br)n1)c1ccccc1,3720 nM (active),2090 nM (active),1660 nM (active),13200 nM (active),5900 nM (active),–,–,–,–
CC(C=CC1=C(C)CCCC1(C)C)=CC=CC(C)=CC(=O)Nc1ccc(O)cc1,9590 nM (active),3820 nM (active),8550 nM (active),3400 nM (active),19100 nM (active),–,–,–,–
COC1=C2C[C@@H](C)C[C@H](OC)[C@@H](O)[C@@H](C)C=C(C)[C@H](OC(N)=O)[C@@H](OC)C=CC=C(C)C(=O)NC(=CC1=O)C2=O,332 nM (active),132 nM (active),–,–,118 nM (active),–,–,–,–
CC(C)(C)[C@H](NC(=O)c1ccc(N)c(Cl)c1)C(=O)N1CCC[C@@H]1C(=O)N[C@H](C#N)CC(=O)O,–,–,–,–,–,107% [at 3.51 µM] (inactive),119% [at 3.51 µM] (inactive),97.8% [at 3.51 µM] (inactive),111% [at 3.51 µM] (inactive)
CCCCCCCCCCCCc1ccc(S(=O)(=O)Nc2nncs2)cc1,inactive,935 nM (active),–,–,inactive,–,–,–,–
CC(=O)N[C@@H]1[C@H](O[C@@H]2c3ccc(c(Cl)c3)Oc3cc4cc(c3O[C@H]3O[C@H](CO)[C@@H](O)[C@H](O)[C@H]3NC(=O)CCCCCCCC(C)C)Oc3ccc(cc3Cl)C[C@H]3NC(=O)[C@H](N)c5ccc(O)c(c5)Oc5cc(O)cc(c5)[C@H](NC3=O)C(=O)N[C@H]4C(=O)N[C@H]3C(=O)N[C@@H]2C(=O)N[C@@H](C(=O)O)c2cc(O)cc(O[C@H]4O[C@H](CO)[C@@H](O)[C@H](O)[C@H]4O)c2-c2cc3ccc2O)O[C@H](CO)[C@@H](O)[C@@H]1O,inactive,–,inactive,inactive,–,–,–,–,–
N#CC(=C(N)Sc1ccc(N)cc1)c1ccccc1C(F)(F)F,inactive,5900 nM (active),inactive,–,14800 nM (active),–,–,–,–
Cc1ccc(O)c(C(CCN(C(C)C)C(C)C)c2ccccc2)c1 (configuration not stated),inactive,–,1.7 nM (active),inactive,–,–,–,–,–
